Source: PubChem BioAssay (NCATS)
Unmarked numbers belong to inactive results. Calls come from the whole dose curve; as a rule, active = well fitted curve in the direction sought with a large enough effect; inconclusive = small, poorly fitted or top-dose-only effect, or another doubt; inactive = no such curve, though single readings can be large; an effect the other way counts as inactive or inconclusive. Inconclusive results are not listed. Peptide text beside a SMILES is read from it. * marks the point of attachment. Hexanoyl = CCCCCC(=O)*

experiment: Inflammasome Signaling qHTS Counterscreen: IL-1-beta AlphaLISA counterscreen against the NCATS CANVASS Library (AID 1347381); settings: Purified IL-1beta AlphaLISA signal interference counterscreen; series mostly up to 57.5 µM; activity change, negative = inhibition: at the top concentration;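 note: cell-free check with purified IL-1β in medium and no THP-1 cells; 0% is about no effect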
How it was run: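 Here, no cellular stimulation occurs; compounds in an 11-point series meet 4 pg purified IL-1-beta directly. Bead-based AlphaLISA detection follows (1 h acceptor/antibody, then 30 min donor, dark, room temperature), with excitation at 680 nm.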

Row | SMILES | activity change, negative = inhibition [%]
1 | C=C1[C@@]2(C)CC3C4(C)CCC(O)C(C)(C)C4CCC3(C)[C@]1(C(=O)OC)C(=O)C(C)(O)C2=O (stereo partly specified) | 4.33
2 | CC(C)=CCC[C@]1(C)[C@H]2CC(=O)[C@@]3(CO3)[C@@H]1C2 | -9.8
3 | CCCCCC(=O)N[C@@H](CC(C)C)C(=O)N[C@H](C=O)CCC(=O)O (Hexanoyl-Leu-Glu-aldehyde) | 9.48
4 | COc1ccc([C@@H]2c3cc4c(cc3C(=O)C(C)C2C)OCO4)cc1OC (stereo partly specified) | 1.68
5 | CC1(C)CC[C@]2(CO)CC[C@]3(C)C(=CCC4[C@@]5(C)CC[C@H](O)C(C)(C)C5CC[C@]43C)C2C1 (stereo partly specified) | -5.22

experiment: Cytotoxicity qHTS for assessment of Hepg2 cells membrane integrity screened against the NCATS CANVASS Library (AID 1347387); settings: HepG2 LDH release (CytoTox-ONE) fluorescence, 5 h; series mostly up to 46.1 µM; cytotoxicity (LDH release): at the top concentration
How it was run: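 Membrane damage in HepG2 monolayers was estimated from released LDH, measured with CytoTox-ONE (ex 560/em 590 nm), after 5 hr treatment across 0.59 nM - 46 uM final.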

Row | SMILES | cytotoxicity (LDH release)
6 | CC(=O)N[C@H](C)c1nc(/C=C/C=C/C(=O)CC2CC(=O)CC[C@]2(C)O)cs1 (stereo partly specified) | -1.45
7 | CN1C(=O)C(=O)N2C(=C[C@]3(c4c[nH]c5ccccc45)c4ccccc4N[C@H]23)C1=O | -0.324
8 | CN1CC[C@]23c4ccccc4N[C@H]1[C@]21CCN(C)[C@H]3Nc2ccccc21 | 0.391
9 | C/C=C1/C2=CCCN3C(=O)O[C@H]([C@H]1O)[C@H]23 | 3.35
10 | O=C1CC(c2ccc(O)cc2)Oc2ccccc21 (stereo unspecified) | 1.02
11 | COc1c(O)cc(O)c2c(=O)cc(-c3ccccc3)oc12 | -4.31
12 | COC1C(C)OC(OCC23C[C@@H]4[C@H](C)CC[C@H]4C4(C=O)CC2C=C(C(C)C)C34C(=O)O)[C@@H](O)[C@H]1O (stereo partly specified) | -1.84
13 | CN1CC[C@@]2([C@@]34CCN(C)[C@@H]3Nc3ccccc34)c3ccccc3N[C@@H]12 | 0.718
14 | COc1ccc(-c2oc3cc(OC)cc(OC)c3c(=O)c2O)cc1 | 1.84
15 | Cc1cc(O)cc2c1C(=O)c1c(O)cc(O)cc1C2=O | 0.607
16 | C=C[C@]1(C)CC[C@@H]([C@H](C)C(=O)CC=C(C)C)O1 | -0.221
17 | CC[C@@H]1C[C@@]2(CC)OC(=O)[C@@]3(CC)[C@H](CC)[C@@H]1[C@@H]23 | 2.49
18 | [C-]#[N+][C@@]12C(=O)[C@@H]3[C@@H](O[C@@]4(C(=O)N(C)c5cccc1c54)C3(C)C)C(=O)[C@@]2(C)C=C | 7.98
19 | COC(=O)c1cccc2oc(-c3cccc4oc(-c5c(C)cccc5O)nc34)nc12 | -0.476
20 | C[C@@]12CCC[C@@](C)(C(=O)OP(=O)(O)OC[C@H]3O[C@@H](n4cnc5c(N)ncnc54)[C@H](O)[C@@H]3O)[C@H]1C[C@@H](O)[C@@]13C[C@@H](CC[C@@H]21)[C@](C)(O)C3 | -1.56
21 | CCC(C)=C1OC(=O)[C@H](C)[C@H](O)[C@H](Cc2cccnc2)NC(=O)C(NC(=O)c2ncccc2O)C(C)OC1=O (stereo partly specified) | -1.15

Row | SMILES | cytotoxicity (LDH release)
22 | C[C@@]12CCC[C@@](C)(C(=O)O)[C@H]1CC[C@@]13C[C@@H](CC[C@H]12)[C@](C)(O)C3 | 0.949
23 | O=C1OC(CCO)c2cccc(O)c21 (stereo unspecified) | -1.23
24 | C=C1C[C@]23C=CC(=O)[C@@](C)(CCCC(C)C(=O)N[C@@H](CO)C(=O)O)[C@@H]2C[C@@H]1CC3 (stereo partly specified) | 0.802
25 | COc1cc2ccc(=O)oc2c(O)c1O[C@@H]1O[C@H](CO)[C@@H](O)[C@H](O)[C@H]1O | -0.415 [at 27.5 µM]
26 | C/C(=C\[C@@H](C)CC/C=C/CC/C=C/C(=O)O)[C@@H](O)[C@H](C)C(=O)CCCC1CC(=O)NC(=O)C1 | 0.216
27 | CO[C@@H](C[C@@H](C)[C@@H](O)/C=C/C=C/CNC(=O)C(C)(C)[C@H](O)\C(C)=C/C=C\C=C\Cc1cnco1)[C@]1(O)[C@@H](C)C(=O)N(C)[C@@]12COC2=O | -0.562
28 | O=C1CC(c2ccc(O)cc2)Oc2cc(O)cc(O)c21 (stereo unspecified) | 1.36
29 | O=C1CC(c2ccc(O)cc2)Oc2cc(O)ccc21 (stereo unspecified) | -1.37
30 | CN1CC[C@@]23c4ccccc4N[C@@H]1[C@@]21CCN(C)[C@@H]3Nc2ccccc21 | 0.162
31 | C[C@@]12CCC[C@@](C)(C(=O)O)[C@H]1C[C@@H](O)[C@@]13C[C@@H](CC[C@@H]21)[C@](C)(O)C3 | -0.305
32 | O=Cc1ccc2n1C[C@]1(OC2)O[C@H](CO)[C@@H](O)[C@@H]1O | 0.656
33 | C=C[C@@]1(C)CC[C@@H]([C@H](C)C(C)=O)O1 | -0.868
34 | C/C=C(/CO)C(=O)O[C@@H]1[C@H](O)[C@@H](C(=O)OC)O[C@@H]2C[C@H]3OC(n4cnc5c(N)ncnc54)[C@H](OC)[C@H]3O[C@@]12O (stereo partly specified) | -0.485
35 | C/C=C/[C@H]1[C@H]2C(=O)c3c(O)c(C)c(O)c(C)c3[C@]1(C(=O)O)C(=O)C=C2C | -0.823
36 | C[C@@]12C[C@@H](C[C@@H]3C(=O)O[C@@H](c4ccoc4)[C@H](OC(=O)c4ccccc4)[C@@H]31)OC2=O | -1.43
